Out of some 310,000 compounds screened, about 14,000 (4.5%) showed an effect of 50% or more. The effect is printed as a negative number. The entries come from a sample that favours strong results as a whole.
Target: human ether-à-go-go-related gene (hERG) potassium channel (human, UniProt Q12809)
Assay: primary screen, population patch clamp on CHO cells stably expressing hERG; higher = less effect of the substance
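Note: peak tail current of the secondary pulse compared with the same well before compound.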

Sequence of human ether-à-go-go-related gene (hERG) potassium channel (Q12809 whole entry, looked up): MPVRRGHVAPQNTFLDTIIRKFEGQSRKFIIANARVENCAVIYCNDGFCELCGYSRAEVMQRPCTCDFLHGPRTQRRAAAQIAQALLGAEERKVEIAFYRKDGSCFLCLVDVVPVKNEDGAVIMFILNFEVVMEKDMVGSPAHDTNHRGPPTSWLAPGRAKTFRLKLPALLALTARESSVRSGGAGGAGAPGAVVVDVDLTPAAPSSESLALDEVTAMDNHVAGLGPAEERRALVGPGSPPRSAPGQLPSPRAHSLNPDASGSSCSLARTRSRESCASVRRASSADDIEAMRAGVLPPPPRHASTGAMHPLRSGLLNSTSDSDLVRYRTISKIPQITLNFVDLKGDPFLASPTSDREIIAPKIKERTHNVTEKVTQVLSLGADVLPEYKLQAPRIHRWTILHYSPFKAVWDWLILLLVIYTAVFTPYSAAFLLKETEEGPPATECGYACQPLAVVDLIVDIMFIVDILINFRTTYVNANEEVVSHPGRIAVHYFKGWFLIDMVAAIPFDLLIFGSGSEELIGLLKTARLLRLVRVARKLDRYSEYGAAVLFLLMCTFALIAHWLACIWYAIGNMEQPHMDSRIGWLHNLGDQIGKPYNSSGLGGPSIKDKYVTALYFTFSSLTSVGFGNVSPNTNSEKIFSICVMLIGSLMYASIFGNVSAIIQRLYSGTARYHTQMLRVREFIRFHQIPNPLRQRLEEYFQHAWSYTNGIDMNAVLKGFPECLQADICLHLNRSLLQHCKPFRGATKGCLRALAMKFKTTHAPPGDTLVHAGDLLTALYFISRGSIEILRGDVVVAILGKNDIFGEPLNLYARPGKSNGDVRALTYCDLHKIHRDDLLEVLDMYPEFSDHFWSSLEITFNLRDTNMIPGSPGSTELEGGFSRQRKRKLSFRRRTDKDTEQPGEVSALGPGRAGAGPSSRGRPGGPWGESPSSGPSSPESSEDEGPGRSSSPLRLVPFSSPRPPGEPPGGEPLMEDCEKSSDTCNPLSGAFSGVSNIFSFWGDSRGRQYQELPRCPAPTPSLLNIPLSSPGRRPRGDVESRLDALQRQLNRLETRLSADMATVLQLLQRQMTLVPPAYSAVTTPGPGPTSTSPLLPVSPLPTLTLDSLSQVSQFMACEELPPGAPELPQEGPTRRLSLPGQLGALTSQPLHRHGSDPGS

Point of comparison: Cc1cc(C(=O)Nc2cc(C(F)(F)F)ccc2N2CCOCC2)no1, “hERG current change (%, negative = inhibition) at 10uM” value 5.97%. Against it:
- O=C(CCC(=O)OCC(=O)c1ccc([N+](=O)[O-])cc1)NC1CCCCC1 — lower, -0.724%
- COc1ccc(Cn2nnnc2CN2CCC(O)(c3ccc(F)cc3)CC2)cc1 — lower, -14.5%
- CC(C)(C)c1cnnn1-c1ccc(NC(=O)c2ccc3c(c2)OCO3)cc1 — lower, -17.4%
- COc1cccc(C(=O)Nc2ccc(-n3nncc3C(C)(C)C)cc2)c1 — lower, -60.5%
- COc1ccc(C(=O)Nc2ccc(-n3nncc3C(C)(C)C)cc2)cc1 — lower, -26.4%
- Cc1ccc(-n2c3c(cc(C(=O)NCC(=O)c4ccccc4)c2=O)C(=O)CCC3)cc1 — higher, 10.2%
- CC1(C)CC(=O)c2cc(C(=O)NCc3ccco3)c(=O)n(-c3ccccc3)c2C1 — lower, -19.7%
- Cc1ccc(-n2c3c(cc(C(=O)NCc4ccco4)c2=O)C(=O)CC(C)(C)C3)cc1 — lower, -6.38%
- O=C1CCCc2c1cc(C(=O)NCc1ccco1)c(=O)n2-c1ccccc1 — lower, -10.3%
- Cc1ccc(-n2c3c(cc(C(=O)NCc4ccco4)c2=O)C(=O)CCC3)cc1 — lower, -53.8%
- O=C1CCCc2c1cc(C(=O)O)c(=O)n2-c1ccccc1 — higher, 13.9%
- O=C1CCCc2c1cc(C(=O)Nc1ccc(Cl)cn1)c(=O)n2-c1ccccc1 — lower, -60.1%
- CC1(C)CC(=O)c2cc(C(=O)NCc3ccco3)c(=O)n(-c3ccc(Cl)cc3)c2C1 — lower, -22.2%
- O=C1CCCc2c1cc(C(=O)NCCCN1CCOCC1)c(=O)n2-c1ccc(Cl)cc1 — lower, 1.59%
- O=C1CCCc2c1cc(C(=O)Nc1ccc(Br)cn1)c(=O)n2-c1ccccc1 — lower, -2.93%
- O=C1CCCc2c1cc(C(=O)NCc1ccco1)c(=O)n2-c1ccc(Cl)cc1 — lower, -69.3%
- COc1ccc(-n2c3c(cc(C(=O)NCc4ccco4)c2=O)C(=O)CC(C)(C)C3)cc1 — lower, -56.6%
- CS(=O)(=O)N(CC(=O)N1CCN(c2cccc(Cl)c2)CC1)c1cccc(F)c1 — lower, -33.8%
- COc1ccccc1NC(=O)Cn1c(CN2CCCCC2)nc2ccccc2c1=O — lower, -43.7%
- CN(Cc1cccs1)C(=O)CCCc1c[nH]c2ccccc12 — lower, -1.49%
- COc1ccc(/C(O)=C2/C(=O)C(=O)N(CCN(C)C)C2c2ccc(OC)c(OC)c2)c(C)c1 (stereo not drawn) — higher, 11%
- O=C(c1cc(S(=O)(=O)N2CCOCC2)ccc1Cl)N1CCC(Cc2ccccc2)CC1 — lower, -15.9%
- Cc1cc(CNC(=O)c2ccc(C)c([N+](=O)[O-])c2)c2ccccc2n1 — higher, 8.05%
- Cc1cc(CNC(=O)c2cccc([N+](=O)[O-])c2C)c2ccccc2n1 — lower, -53%
- Cc1cc(CNC(=O)c2cccc([N+](=O)[O-])c2)c2ccccc2n1 — higher, 6.72%
- CN(CC(=O)Nc1ccc(F)cc1)C(=O)COc1ncnc2ccccc12 — lower, -19.3%
- Cc1ccc(NC(=O)COc2ccccc2C(=O)NCc2ccccc2)cc1 — lower, -31.1%
- c1ccc(-c2cn(C[C@H]3CC[C@@H]([C@@H]4CC[C@H](Cn5cc(-c6ccccn6)nn5)O4)O3)nn2)nc1 — lower, -6.73%
- c1cc(-c2cn(C[C@H]3CC[C@@H]([C@@H]4CC[C@H](Cn5cc(-c6ccsc6)nn5)O4)O3)nn2)cs1 — lower, -75.5%
- c1cncc(-c2cn(C[C@H]3CC[C@@H]([C@@H]4CC[C@H](Cn5cc(-c6cccnc6)nn5)O4)O3)nn2)c1 — lower, -58.5%
- COc1cccc(-c2cn(C[C@H]3CC[C@@H]([C@@H]4CC[C@H](Cn5cc(-c6cccc(OC)c6)nn5)O4)O3)nn2)c1 — lower, -72.7%
- c1ccc(-c2cn(C[C@H]3CC[C@@H]([C@@H]4CC[C@H](Cn5cc(-c6ccccc6)nn5)O4)O3)nn2)cc1 — lower, -23.8%
- c1ccc(-c2cn(C[C@H]3CC[C@H](Cn4cc(-c5ccccn5)nn4)O3)nn2)nc1 — lower, -9.3%
- COc1ccc(-c2cn(CC3CCCCC3)nn2)cc1 — higher, 15.3%
- COc1ccc(-c2cn(Cc3cccc(OC)c3)nn2)cc1 — lower, -0.524%
- Cc1ccc(-c2cn(C[C@H]3CC[C@@H]([C@@H]4CC[C@H](Cn5cc(-c6ccc(C)cc6)nn5)O4)O3)nn2)cc1 — lower, -7.99%
- Cc1c(CCO)c(=O)n(C)n1C(=O)c1ccc(F)cc1 — lower, 2.6%
- CCCCCN(C(=O)CCC(=O)OCc1ccc(C(C)(C)C)cc1)c1c(N)n(CCCC)c(=O)[nH]c1=O — lower, -8.09%
- CCN(Cc1ccccc1)C(=O)c1ccc(CS(=O)c2ccccc2C)o1 (stereo not drawn) — lower, -43.9%
- C/C(=N\NC(=O)c1csc(C)c1C)c1ccc(Cl)s1 — lower, -0.674%
- C/C=C\C=C\C(=O)N1CC2(CC(c3cccc(NC(=O)CC(c4ccccc4)c4ccccc4)c3)=NO2)C[C@H]1C(N)=O (stereo partly drawn) — lower, 0.883%
- CCOc1ccc(NC2=C(Cl)C(=O)N(Cc3ccccc3)C2=O)cc1 — lower, -0.258%
- O=C1C(Cl)=C(Nc2cccc(O)c2)C(=O)N1Cc1ccccc1 — lower, -62.4%
- CC1CCCCN1C(=O)c1cccc(NC2=C(Cl)C(=O)N(Cc3ccccc3)C2=O)c1 (stereo not drawn) — lower, -15.8%
- NC(C(=O)O)c1cc(=O)[nH]o1 (stereo not drawn) — higher, 13.4%
- COCCn1c(SCC(=O)Nc2cc(C)on2)nnc1-c1ccco1 — lower, -4.67%
- COCCn1c(SCC(=O)Nc2cccc(C)n2)nnc1-c1ccco1 — lower, -11.5%
- COCCCn1c(SCC(=O)Nc2cccc(C)n2)nnc1-c1ccco1 — lower, -69.3%
- CCC(=O)Nc1ccc(NC(=O)CSc2nnc(-c3ccco3)n2CC)cc1 — higher, 8.22%
- CCCCn1c(SCC(=O)NC(C)(C)C)nnc1-c1ccco1 — lower, -1.57%
- CCCCn1c(SCC(=O)Nc2cc(C)on2)nnc1-c1ccco1 — lower, -23.3%
- CCn1c(SCC(=O)Nc2cc(C)on2)nnc1-c1ccco1 — lower, -4.87%
- CCCn1c(SCC(=O)NC2CCCCC2)nnc1-c1ccco1 — lower, -20.3%
- CCn1c(SCC(=O)Nc2cccc(C)n2)nnc1-c1ccco1 — lower, -50.9%
- CCCCn1c(SCC(=O)NC2CCCC2)nnc1-c1ccco1 — lower, -54.8%
- CCn1c(SCC(=O)NC2CCCC2)nnc1-c1ccco1 — higher, 14.8%
- CCCCn1c(SCC(=O)Nc2cccc(C)n2)nnc1-c1ccco1 — lower, -76%
- O=C(O)c1cccc(Nc2ncnc3ccc(Br)cc23)c1 — lower, -1.55%
- COc1ccccc1CNS(=O)(=O)c1ccc(C)cc1 — higher, 7.04%
- CN(C)c1ccc(/C=C2\C(=N)N3N=C(CC(=O)N4CCCC4)SC3=NC2=O)cc1Br — lower, 4.09%
- COCc1cc(C)nc(N/N=C/c2ccc(Cl)c(Cl)c2)c1C#N — higher, 12.4%
- CCN1CC2([N+](=O)[O-])CC=C(Cl)C([N+](=O)[O-])(C1)C2 (stereo not drawn) — higher, 13.9%
- Cc1cc(N2CCN(S(=O)(=O)c3ccc4ccccc4c3)CC2)n2ncnc2n1 — lower, -77.7%
- Cc1cc(N2CCN(S(=O)(=O)Cc3ccccc3)CC2)n2ncnc2n1 — lower, -46.1%
- CC(=O)Nc1ccc(S(=O)(=O)N2CCN(c3cc(C)nc4ncnn34)CC2)cc1 — lower, -27.9%
- Cc1cc(N2CCN(S(=O)(=O)c3ccc(Br)cc3)CC2)n2ncnc2n1 — lower, -76.9%
- Cc1ccccc1N1CCN(S(=O)(=O)c2ccc3ccccc3c2)CC1 — higher, 9.64%
- Cc1nc2ncnn2c(N2CCN(S(=O)(=O)c3ccc(Br)cc3)CC2)c1C — lower, -20.7%
- CC1CN(C(=O)CSc2nnc(NC(=O)NC(C)(C)C)s2)CC(C)O1 (stereo not drawn) — higher, 19%
- CC1(CCc2ccccc2)NC(=O)N(Cc2nnc(-c3ccccc3Br)o2)C1=O (stereo not drawn) — lower, -26%
- CCOC(=O)C1CCN(C(=O)CN(c2ccc(OC)c(OC)c2)S(=O)(=O)c2ccccc2)CC1 — lower, -14.7%
- CCOc1ccc(S(=O)(=O)NCCC(=O)NCC(c2ccco2)N2CCCCC2)cc1 (stereo not drawn) — lower, -17.7%
- CCC(=O)Nc1cc(C(F)(F)F)ccc1N1CCOCC1 — lower, 1.09%
- CCCCn1nc(C(=O)Nc2cc(C(F)(F)F)ccc2N2CCOCC2)ccc1=O — lower, -83.7%
- O=C(Nc1cc(C(F)(F)F)ccc1N1CCCCC1)c1ccco1 — higher, 21.2%
- CN1CCN(c2ccc([N+](=O)[O-])cc2NC(=O)c2ccco2)CC1 — lower, -66.9%
- O=C(Nc1cc(C(F)(F)F)ccc1N1CCOCC1)c1ccco1 — higher, 6.93%
- CC1N(C)c2cc(NC(=O)c3ccco3)c(P(=O)(Nc3ccc([N+](=O)[O-])cc3)N3CCOCC3)cc2C1(C)C (stereo not drawn) — lower, -56%
- CC1N(C)c2cc(NC(=O)c3cccs3)c(P(=O)(Nc3ccc([N+](=O)[O-])cc3)N3CCOCC3)cc2C1(C)C (stereo not drawn) — higher, 12.2%
- CN1CCN(c2ccc(C(F)(F)F)cc2NC(=O)c2ccco2)CC1 — lower, -54.5%
- O=C(Nc1cc([N+](=O)[O-])ccc1N1CCOCC1)c1ccco1 — lower, -25.6%
- O=C(Nc1cc([N+](=O)[O-])ccc1N1CCCC1)c1ccco1 — lower, -34.5%
- CC1N(C)c2cc(NC(=O)c3ccco3)ccc2C1(C)C (stereo not drawn) — lower, -13.9%

From paper PMC4336329 (PLoS ONE, 2015)
